Results taken from article PMC5540273 (PLoS ONE, 2017).

Assays:
Settings in all cases: concentration: 1 μM, replicates: in singlicate; n = 1
ULK3 = test system: ULK3
VEGFR2 = test system: T1, VEGFR2
T1 construct: gene KDR

VPS34 = test system: T2, VPS34
T2 construct: gene PIK3C3

VRK2 = test system: VRK2
WEE1 = test system: WEE1
WEE2 = test system: WEE2
WNK1 = test system: WNK1
WNK2 = test system: WNK2
WNK3 = test system: WNK3
WNK4 = test system: WNK4
YANK1 = test system: T3, YANK1
T3 construct: gene STK32A

YANK2 = test system: T4, YANK2
T4 construct: gene STK32B

YANK3 = test system: T5, YANK3
T5 construct: gene STK32C

YES = test system: T6, YES
T6 construct: gene YES1

YSK1 = test system: T7, YSK1
T7 construct: gene STK25

YSK4 = test system: T8, YSK4
T8 construct: gene MAP3K19

ZAK = test system: ZAK
ZAP70 = test system: ZAP70
p38-alpha = test system: T9, p38-alpha
T9 construct: gene MAPK14

p38-beta = test system: T10, p38-beta
T10 construct: gene MAPK11
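Further: KINOMEscan kinase panel screen.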

| SMILES | %Inh (ULK3) | %Inh (VEGFR2) | %Inh (VPS34) | %Inh (VRK2) | %Inh (WEE1) | %Inh (WEE2) | %Inh (WNK1) | %Inh (WNK2) | %Inh (WNK3) | %Inh (WNK4) | %Inh (YANK1) | %Inh (YANK2) | %Inh (YANK3) | %Inh (YES) | %Inh (YSK1) | %Inh (YSK4) | %Inh (ZAK) | %Inh (ZAP70) | %Inh (p38-alpha) | %Inh (p38-beta) |
| --- | --- | --- | --- | --- | --- | --- | --- | --- | --- | --- | --- | --- | --- | --- | --- | --- | --- | --- | --- | --- |
| Nc1nc(N)c2nc(-c3ccccc3)[nH]c2n1 [SKF-12778] | 30% | 0% | 0% | 5% | 8% | 0% | 9% | 9% | 11% | 17% | 0% | 1% | 13% | 11% | 0% | 68% | 22% | 14% | 0% | 7% |
| Cc1nnc(-c2ccc(C)c(-c3ccc(C(=O)O)cc3)c2)o1 [GW608005] | 0% | 3% | 0% | 0% | 0% | 0% | 30% | 0% | 15% | 0% | 0% | 0% | 9% | 0% | 0% | 15% | 0% | 0% | 0% | 0% |
| Cc1cccc(-c2nc(Nc3ccc4c(cnn4C)c3)c3ccccc3n2)n1 [GW876731] | 0% | 0% | 56% | 15% | 0% | 0% | 18% | 7% | 21% | 0% | 0% | 0% | 32% | 0% | 0% | 42% | 0% | 14% | 10% | 7% |
| O=C(Nc1ccc2c(c1)OCO2)NC1CCN(c2ccnc(NCc3ccc(F)cc3)n2)CC1 [GSK1379859] | 0% | 0% | 7% | 0% | 12% | 0% | 0% | 0% | 0% | 13% | 11% | 0% | 0% | 9% | 0% | 0% | 0% | 0% | 0% | 0% |
| Nc1n[nH]c2nnc(-c3ccccc3)c(-c3ccccc3)c12 [GW554060] | 16% | 0% | 0% | 18% | 44% | 9% | 3% | 41% | 18% | 14% | 7% | 0% | 26% | 17% | 0% | 16% | 5% | 0% | 0% | 0% |
| COc1ccc(CNC(=O)NC2CCN(c3ccnc(Nc4ccc(F)cc4)n3)C2)cc1 (stereo not shown) [GSK1379706] | 0% | 9% | 33% | 33% | 10% | 9% | 0% | 30% | 49% | 50% | 12% | 0% | 0% | 0% | 25% | 0% | 0% | 20% | 44% | 0% |
| CCC(=O)c1c(-c2ccccc2)c2cc(Cl)ccc2c(=O)n1Cc1cc(S(C)(=O)=O)n(CCC(C)(C)O)n1 | 0% | 2% | 0% | 0% | 0% | 0% | 0% | 31% | 0% | 25% | 19% | 13% | 23% | 0% | 0% | 0% | 27% | 3% | 16% | 6% |
| Nc1ncnc2c1ncn2-c1cccc2ccccc12 [SKF-97184] | 30% | 0% | 56% | 29% | 0% | 0% | 15% | 0% | 29% | 15% | 0% | 80% | 4% | 0% | 12% | 23% | 0% | 37% | 0% | 0% |
